Where “and” joins values, the source holds several entries; their conditions need not be identical. Equal values may be shown once. Inconclusive results are not listed. Calls of active or inactive are those of the source.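 How the source made its calls, unless noted: active means compounds whose cell count with miR-34 switched on is under 0.7 times the count with it off; inactive means the rest.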
Columns and labels:
[1] = stimulators of nuclear beta-catenin in C2C12, primary screen, imaging, WNT3A-conditioned medium, mouse C2C12, NPC library (AID 1117326; in the data active means nuclear beta-catenin stimulation mostly above about 4.2%, no sharp cut-off; inactive means mostly below about 10%; further: reference of the scale not given here); conditions: stronger effect = higher value
[2] = stimulators of insulin release from INS-1E, primary screen, cell-based, 5 mM glucose, NPC library (AID 1117329;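 active means compound raises insulin release from rat beta cells at 5 mM glucose, no numeric limit stated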; further: reference of the scale not given here); conditions: rat INS-1E insulin secretion, at 10 µM, stronger effect = higher value
[3] = growth inhibition of GSK3B-pretreated HCT116 cells – cell-based, CellTiter-Glo, 0.2 to 20 µM (AID 1117336;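 active means compounds lowering colon cancer cell viability after pretreatment blocking the GSK3B kinase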); conditions: HCT116 viability after GSK3B inhibitor, at 20 µM, stronger effect = higher value
[4] = inhibition of endothelial tube formation, primary screen, imaging, VEGF stimulated, CD31 staining, tube area, NPC library (AID 1117340;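 active means compound that reduces growth-factor-driven endothelial tube area in a mixed cell culture, no cutoff stated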); conditions: VEGF-stimulated ADSC/ECFC co-culture, at 10 µM, stronger effect = higher value
[5] = glucagon-like peptide 1 release enhancers, primary assay, NCI-H716 cell line, NPC library (AID 1117341;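 active means compound raises GLP1 secretion from the human gut endocrine cells, with no numeric limit stated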; further: reference of the scale not given here); conditions: NCI-H716 cells, at 10 µM, stronger effect = higher value
[6] = HCT116 colon cancer cell growth inhibition, primary screen, CellTiter-Glo luminescence, NPC library (AID 1117342;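 active means compounds that lower survival of HCT116 colon cancer cells in the luminescence readout, no numeric limit stated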); conditions: at 20 µM (top of the series)
[7] = CellTiter-Glo luminescent readout of SW480 viability loss, NPC library primary (AID 1117343;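 active means compounds that lower viability of the colon cancer cells in the luminescence readout, with no numeric limit stated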); conditions: CellTiter-Glo luminescence; at 20 µM (top of the series) unless noted
[8] = decreased DLD-1 cellular survival, CellTiter-Glo luminescent readout, NPC compound collection, primary HTS (AID 1117346;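 active means compounds that lower survival of DLD-1 colon cancer cells in the luminescence readout, no cutoff given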); conditions: DLD-1 viability, CellTiter-Glo luminescence; at 20 µM (top of the series)
[9] = test system: Aerobactin synthetase IucA (Klebsiella pneumoniae); assay: IucA aerobactin synthetase inhibitors, biochemical, Tocris library, absorbance (AID 1345561; call rule not given here;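 further: 100% = enzyme without compound and 0% = no enzyme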); conditions: purified IucA enzyme assay, absorbance (OD) read-out; stronger effect = lower value;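 tested at 8 µM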
[10] = sensitizers of A549 cells to miR-34 induction, primary screen, imaging, A549 dox-inducible miR-34, nuclei and caspase counts (AID 1347080); conditions: A549 miR-34 inducible, Hoechst nuclei count, 48 h
[11] = molecular target: NAD(+) hydrolase SARM1 (Homo sapiens) (UniProt Q6SZW1); assay: SARM1 TIR NADase inhibitors, cell lysate, NAD-Glo luminescence (AID 1508614;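 active means compound whose remaining NAD level is above about 45 nM, limit read from the data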); conditions: SAM-TIR HEK293T lysate NADase, at 1 µM, stronger effect = higher value
[12] = viability rescue of complex I mutant cybrids, primary screen, cell-based, galactose medium, ATP luminescence (AID 1645843;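 active means z-score of at least 1.8 in each of two replicates, scored against plate mean and spread of sample wells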;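 further: positive z means more ATP and so rescue of galactose-driven cybrid death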); conditions: complex I mutant cybrid cells, 72 h, stronger effect = higher value
[13] = liver-stage malaria parasite growth inhibition, primary screen, cell-based, HepG2, luciferase luminescence, HepG2 viability (AID 624349; in the data active means parasite load remaining mostly below about 12%, no sharp cut-off; inactive means mostly above about 10%;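 further: 100% = mean of DMSO negative control wells on the same plate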); conditions: P. berghei liver stage in HepG2, luciferase luminescence, concentration not given here; parasite load remaining: stronger effect = lower value; viability: measured here: HepG2 viability without parasites
[14] = growth inhibition of DIPG glioma cells, dose response, cell-based, SU-DIPG-XVII, MIPE5.0, CellTiter-Glo, qHTS (AID 1347060; cut-off not given, nearly all actives have AC50 up to about 26 µM); conditions: SU-DIPG-XVII viability, CellTiter-Glo ATP luminescence
[15] = growth inhibition of DIPG glioma cells, dose response, cell-based, SU-DIPG-XIII, MIPE4.0, CellTiter-Glo, qHTS (AID 1347061; cut-off not given, nearly all actives have AC50 up to about 37 µM;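 further: cells exposed to compound for 48 hours before readout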); conditions: SU-DIPG-XIII viability, CellTiter-Glo ATP luminescence
[16] = SU-DIPG-XXV glioma cell viability, MIPE5.0 library, qHTS (AID 1347068; cut-off not given, nearly all actives have IC50 up to about 30 µM)
[17] = survival rescue of mitochondrial mutant cells in low glucose, primary screen, MELAS cybrids, Rieske KO mouse fibroblasts, CellTiter-Glo (AID 1508586;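 active means mean z-score across replicates of 1.96 or higher in either the MELAS or the Rieske mutant cell line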;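 further: z relative to plate mean and SD of compound and empty wells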)
[18] = stronger effect = lower value, cell number ratio, induced over uninduced
[19] = measured here: relative caspase fold change +Dox/-Dox
[20] = measured here: total cells with miR-34 induction, stronger effect = lower value
[21] = measured here: total cells without miR-34 induction

Sequence of NAD(+) hydrolase SARM1 (Homo sapiens) (Q6SZW1 whole entry, looked up): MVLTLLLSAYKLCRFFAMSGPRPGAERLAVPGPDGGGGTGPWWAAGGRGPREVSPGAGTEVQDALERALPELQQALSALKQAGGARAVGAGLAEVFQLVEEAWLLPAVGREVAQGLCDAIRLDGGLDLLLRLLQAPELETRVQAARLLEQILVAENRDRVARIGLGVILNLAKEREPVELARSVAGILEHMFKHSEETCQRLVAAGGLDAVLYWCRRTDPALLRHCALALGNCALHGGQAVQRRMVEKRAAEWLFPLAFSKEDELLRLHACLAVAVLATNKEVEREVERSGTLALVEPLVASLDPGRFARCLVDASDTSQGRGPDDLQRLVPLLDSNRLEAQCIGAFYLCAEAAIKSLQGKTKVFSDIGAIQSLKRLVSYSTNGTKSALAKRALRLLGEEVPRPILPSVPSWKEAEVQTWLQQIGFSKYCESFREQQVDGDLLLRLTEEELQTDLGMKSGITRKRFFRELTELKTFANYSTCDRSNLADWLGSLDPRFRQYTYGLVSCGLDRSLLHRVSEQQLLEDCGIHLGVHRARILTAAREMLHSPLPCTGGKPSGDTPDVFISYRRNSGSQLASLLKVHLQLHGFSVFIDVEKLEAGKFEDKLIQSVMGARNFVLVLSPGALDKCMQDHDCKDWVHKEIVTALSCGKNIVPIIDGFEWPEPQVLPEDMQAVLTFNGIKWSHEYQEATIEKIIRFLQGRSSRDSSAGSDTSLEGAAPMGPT

Structure (SMILES): CN1CCC[C@@H]1Cc1c[nH]c2ccc(CCS(=O)(=O)c3ccccc3)cc12
- nuclear beta-catenin stimulation ([1]; at 10 µM): 1.8% (inactive)
- nuclear beta-catenin stimulation ([1]; stimulation, at 2 µM): 1%
- insulin secretion stimulation [2]: 3.3% (inactive)
- viability decrease [3]: 30.6% (inactive)
- tube area decrease [4]: 0.6% (inactive)
- GLP1 secretion stimulation [5]: 5.3% (inactive)
- inhibition of viability [6]: 36.8% (inactive)
- viability decrease (inhibition) [7]: 19.5% (inactive)
- viability decrease (inhibition) [8]: -0.8% (inactive)
- remaining activity [9]: 117% (inactive)
- fold change [10, 18]: 0.993 (inactive) and 0.947 (inactive)
- fold change [10, 19]: 1.11 and 0.557
- cell count [10, 20]: 9730 and 9170
- cell count [10, 21]: 9790 and 9680
- remaining NAD [11]: 10 nM (inactive)
- z-score [12]: -0.6 (inactive) and -0.525 (inactive)

Structure (SMILES): CC[N+](CC)(CC)CCOc1ccc(/C=C/c2ccccc2)cc1
- nuclear beta-catenin stimulation ([1]; at 10 µM): 0.4% (inactive)
- nuclear beta-catenin stimulation ([1]; stimulation, at 2 µM): -0.8%
- insulin secretion stimulation [2]: 1.3% (inactive)
- viability decrease [3]: -35.4% (inactive)
- tube area decrease [4]: 82.5% (active)
- GLP1 secretion stimulation [5]: -1.8% (inactive)
- inhibition of viability [6]: 46.8% (inactive)
- viability decrease (inhibition) [7]: -6% (inactive)
- viability decrease (inhibition) [8]: 56.2% (active)
- remaining activity [9]: 112% (inactive)
- fold change [10, 18]: 1.12 (inactive) and 0.929 (inactive)
- fold change [10, 19]: 0.542 and 0.715
- cell count [10, 20]: 2640 and 2410
- cell count [10, 21]: 2350 and 2590
- z-score [12]: -1.29 (inactive) and -0.77 (inactive)

Structure (SMILES): COc1ccc2c(c1OC)C(=O)O[C@@H]2[C@H]1c2c(cc3c(c2OC)OCO3)CCN1C
- parasite load remaining [13]: 89.7% (inactive) and 72.1% (inactive)
- viability [13]: 104% and 75.4%
- nuclear beta-catenin stimulation ([1]; at 10 µM): 3.5% (inactive)
- nuclear beta-catenin stimulation ([1]; stimulation, at 2 µM): 0.1%
- insulin secretion stimulation [2]: 2% (inactive)
- viability decrease [3]: 55.6% (active)
- tube area decrease [4]: 4.1% (inactive)
- GLP1 secretion stimulation [5]: -1.8% (inactive)
- inhibition of viability [6]: 46.2% (inactive)
- viability decrease (inhibition) [7]: 90.4% (active)
- viability decrease (inhibition) [8]: 2.7% (inactive)
- remaining activity [9]: 111% (inactive)
- fold change [10, 18]: 0.961 (inactive) and 0.857 (inactive) and 1.04 (inactive)
- fold change [10, 19]: 0.539 and 1.29 and 0.971
- cell count [10, 20]: 6010 and 7290 and 6960
- cell count [10, 21]: 6250 and 8520 and 6720
- remaining NAD [11]: 10 nM (inactive)
- z-score [12]: 0.555 (inactive) and 0.075 (inactive)

Structure (SMILES): C1COC(NC(C2CC2)C2CC2)=N1
- parasite load remaining [13]: 46.7% (inactive)
- viability [13]: 103%
- nuclear beta-catenin stimulation ([1]; at 10 µM): 0.2% (inactive)
- nuclear beta-catenin stimulation ([1]; stimulation, at 2 µM): -0.7%
- insulin secretion stimulation [2]: 1.6% (inactive)
- viability decrease [3]: -1.8% (inactive)
- tube area decrease [4]: -7.6% (inactive)
- GLP1 secretion stimulation [5]: 1.5% (inactive)
- inhibition of viability [6]: 5.7% (inactive)
- viability decrease (inhibition) [7]: -4% (inactive)
- viability decrease (inhibition) [8]: 7.9% (inactive)
- remaining activity [9]: 98.2% (inactive)
- outcome [14]: inactive
- outcome [15]: inactive
- outcome [16]: inactive
- fold change [10, 18]: 0.947 (inactive) and 0.935 (inactive) and 0.925 (inactive)
- fold change [10, 19]: 1.18 and 0.627 and 1.06
- cell count [10, 20]: 9720 and 9420 and 10200
- cell count [10, 21]: 10300 and 10100 and 11000
- z-score ([17]; MELAS cybrid survival, CellTiter-Glo 48 h, stronger effect = higher value): 0.462 (inactive)
- z-score ([17]; Rieske KO mouse fibroblast survival, CellTiter-Glo 72 h): 0.9
- z-score [12]: 0.365 (inactive) and -0.285 (inactive) and 0.8 (inactive)
